# Laboratory results from PubChem BioAssay (NCATS).
# Values joined by “and” are separate entries in the source; they are usually repeats but may differ in a detail not shown here. Equal entries are not always repeated. A number with no mark means an inactive call. Records with an inconclusive call do not appear. Active and inactive are the calls of the source.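 How the source made its calls, unless noted: active means compounds whose dose series gives a full or clear partial fitted curve of increased nuclear translocation; inconclusive means weak partial curve or effect only at the top dose; inactive means no dose-dependent translocation response.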
# Tests used:
# [1] = Stat Signaling Pathway (AID 446; active means well fitted curve in either direction with a large enough effect, not every such curve was filed as active;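 further: ME-180 cervical cancer cells given 40 pM IL-6 alongside compound; SIE-controlled beta-lactamase reporter measured as 460/530 nm FRET emission ratio; on the % scale 0 is the no-effect control and ±100 the full control effect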); details: ME-180 SIE beta-lactamase reporter, IL-6 stimulated, 5 h; at 17.2 µM (top of the series) unless noted
# Method in brief: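 ME-180 SIE-bla cells; overnight plating; cpd + IL-6 40 pM, 5 h, 37 C; LiveBLAzer 2.5 h RT; 460/530 nm emission ratio. Normalized to 300 pM IL-6 and 125 nM JAK inhibitor controls.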
# [2] = biological target: Glucocorticoid receptor (Homo sapiens) (UniProt P04150); experiment: GR-GFP Redistribution (AID 450); further: potency means the concentration at half of the fitted maximal effect
# Chain of Glucocorticoid receptor (Homo sapiens) (P04150 whole entry, looked up, the tested form may be a part): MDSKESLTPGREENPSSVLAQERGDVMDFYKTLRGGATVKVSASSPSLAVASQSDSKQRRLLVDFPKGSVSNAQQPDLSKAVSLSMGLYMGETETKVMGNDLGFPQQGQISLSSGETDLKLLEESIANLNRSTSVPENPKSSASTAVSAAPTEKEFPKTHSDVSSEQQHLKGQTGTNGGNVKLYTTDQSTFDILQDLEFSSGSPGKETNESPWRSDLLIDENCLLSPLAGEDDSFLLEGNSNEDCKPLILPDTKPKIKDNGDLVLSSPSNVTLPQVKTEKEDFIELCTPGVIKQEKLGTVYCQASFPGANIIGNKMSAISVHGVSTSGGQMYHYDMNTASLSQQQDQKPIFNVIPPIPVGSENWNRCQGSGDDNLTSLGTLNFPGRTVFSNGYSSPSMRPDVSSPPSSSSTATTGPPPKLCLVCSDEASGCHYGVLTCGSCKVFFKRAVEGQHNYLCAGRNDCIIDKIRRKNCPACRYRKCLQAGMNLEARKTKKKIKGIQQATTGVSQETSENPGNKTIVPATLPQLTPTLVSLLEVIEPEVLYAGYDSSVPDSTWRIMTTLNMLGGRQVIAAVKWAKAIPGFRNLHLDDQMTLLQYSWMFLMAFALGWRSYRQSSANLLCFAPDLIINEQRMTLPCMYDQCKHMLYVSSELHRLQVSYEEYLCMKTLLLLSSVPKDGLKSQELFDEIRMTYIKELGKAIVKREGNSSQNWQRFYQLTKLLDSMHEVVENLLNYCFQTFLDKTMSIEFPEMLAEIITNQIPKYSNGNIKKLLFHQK
# [3] = biological target: Glucocorticoid receptor (Homo sapiens) (UniProt P04150); experiment: GR-EFC Redistribution (AID 451; calls by dose curve; further: potency means the concentration at half of the fitted maximal effect); details: CHO-K1 GR-EFC translocation, beta-gal luminescence, 2 h
# Method in brief: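 CHO-K1 cells expressing nuclear EA and GR-ED fragments of b-gal; compounds titrated up to 46 uM final, 2 h at 37 C. GR nuclear translocation read as complemented b-gal luminescence after 1 h RT detection.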
# [4] = biological target: 3',5'-cyclic-AMP phosphodiesterase 4B (Homo sapiens) (UniProt Q07343); experiment: qHTS Assay for Inhibitors of PDE-IV (AID 607; active means well fitted activation curve with a large enough effect in the main read-out, with a control signal flat, not every such curve was filed as active; further: % of control where 0% means no effect)
# Chain of 3',5'-cyclic-AMP phosphodiesterase 4B (Homo sapiens) (Q07343 whole entry, looked up): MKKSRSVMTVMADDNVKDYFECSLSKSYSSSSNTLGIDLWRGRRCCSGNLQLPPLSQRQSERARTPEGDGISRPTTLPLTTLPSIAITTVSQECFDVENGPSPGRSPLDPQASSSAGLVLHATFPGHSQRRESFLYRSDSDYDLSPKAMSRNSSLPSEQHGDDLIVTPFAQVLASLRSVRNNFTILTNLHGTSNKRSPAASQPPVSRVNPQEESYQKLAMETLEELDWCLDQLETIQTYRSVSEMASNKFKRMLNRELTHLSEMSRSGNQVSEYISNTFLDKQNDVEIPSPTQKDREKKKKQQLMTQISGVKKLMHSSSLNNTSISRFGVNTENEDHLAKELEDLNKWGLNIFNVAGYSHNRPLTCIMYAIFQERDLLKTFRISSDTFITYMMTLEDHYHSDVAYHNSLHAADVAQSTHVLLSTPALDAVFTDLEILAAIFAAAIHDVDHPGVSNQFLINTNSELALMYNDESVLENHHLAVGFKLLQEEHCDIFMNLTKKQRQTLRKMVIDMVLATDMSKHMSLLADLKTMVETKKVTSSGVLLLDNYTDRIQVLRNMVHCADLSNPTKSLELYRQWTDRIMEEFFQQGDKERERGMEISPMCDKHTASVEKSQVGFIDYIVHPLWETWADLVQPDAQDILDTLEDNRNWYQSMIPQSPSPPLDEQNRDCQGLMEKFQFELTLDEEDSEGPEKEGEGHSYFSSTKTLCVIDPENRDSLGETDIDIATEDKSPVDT
# Method in brief: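 ACTOne HEK293 cells carry a modified cAMP-gated CNG channel and express endogenous PDE4; plated 1000 cells/well, compounds up to 22.9 uM final. Membrane-potential dye fluorescence (ex 535/em 590) was read; parental cells received 10 uM forskolin + 100 uM RO 20-1724.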
# [5] = biological target: Guanine nucleotide-binding protein G(i) subunit alpha-1 (Homo sapiens) (UniProt P63096); experiment: qHTS Assay for Inhibitors of RGS12 GoLoco Motif Activity (Green Fluorophore) (AID 879; active means well fitted curve in the direction sought with a large enough effect; an effect the other way counts as inactive or inconclusive;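 further: 0% = labeled peptide with Gαi1 and full inhibition = labeled peptide alone without protein; negative values mean loss of peptide binding seen as reduced polarization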)
# Chain of Guanine nucleotide-binding protein G(i) subunit alpha-1 (Homo sapiens) (P63096 whole entry, looked up): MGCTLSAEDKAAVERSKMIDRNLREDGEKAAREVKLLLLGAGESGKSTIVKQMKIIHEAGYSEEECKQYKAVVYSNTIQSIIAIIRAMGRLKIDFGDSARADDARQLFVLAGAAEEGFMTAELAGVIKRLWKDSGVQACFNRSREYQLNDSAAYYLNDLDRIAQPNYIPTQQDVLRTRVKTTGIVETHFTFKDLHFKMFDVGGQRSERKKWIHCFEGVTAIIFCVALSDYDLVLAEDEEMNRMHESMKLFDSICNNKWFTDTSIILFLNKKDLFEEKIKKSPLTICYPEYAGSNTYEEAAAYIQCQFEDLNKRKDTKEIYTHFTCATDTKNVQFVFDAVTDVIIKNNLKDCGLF
# Method in brief: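 Fluorescence polarization assay: 50 nM Gαi1 with 10 nM FITC-labeled RGS12 GoLoco peptide in 10 mM Tris pH 7.5, 150 mM NaCl, 0.1 mM GDP, 0.05% NP40, 10 min at room temperature with compound.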
# [6] = qHTS Assay for Identification of Small Molecule Antagonists for Thrombopoietin (TPO) Signaling Pathway (AID 918; active means well fitted curve in the direction sought with a large enough effect; an effect the other way counts as inactive or inconclusive; further: potency means the concentration at half of the fitted maximal effect; nearly all actives have a fitted effect of over 60% in size); details: TPO-dependent cell signaling reporter, antagonist mode
# Method in brief: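 Ba/F3 (murine, hTPO-R, GPIIb-luc reporter); overnight IL-3 withdrawal; cpd + TPO 26 pM final (EC50); 24 h 37 C/5% CO2; Steadylite luminescence after 10 min RT.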
# [7] = biological target: Pyruvate kinase (Leishmania mexicana) (UniProt Q27686); experiment: qHTS Validation Assay for Inhibitors of Leishmania Mexicana Pyruvate Kinase (AID 945; active means well fitted curve in the direction sought with a large enough effect; an effect the other way counts as inactive or inconclusive;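 further: 0% = DMSO only neutral control wells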)
# Chain of Pyruvate kinase (Leishmania mexicana) (Q27686 2-499 E452W): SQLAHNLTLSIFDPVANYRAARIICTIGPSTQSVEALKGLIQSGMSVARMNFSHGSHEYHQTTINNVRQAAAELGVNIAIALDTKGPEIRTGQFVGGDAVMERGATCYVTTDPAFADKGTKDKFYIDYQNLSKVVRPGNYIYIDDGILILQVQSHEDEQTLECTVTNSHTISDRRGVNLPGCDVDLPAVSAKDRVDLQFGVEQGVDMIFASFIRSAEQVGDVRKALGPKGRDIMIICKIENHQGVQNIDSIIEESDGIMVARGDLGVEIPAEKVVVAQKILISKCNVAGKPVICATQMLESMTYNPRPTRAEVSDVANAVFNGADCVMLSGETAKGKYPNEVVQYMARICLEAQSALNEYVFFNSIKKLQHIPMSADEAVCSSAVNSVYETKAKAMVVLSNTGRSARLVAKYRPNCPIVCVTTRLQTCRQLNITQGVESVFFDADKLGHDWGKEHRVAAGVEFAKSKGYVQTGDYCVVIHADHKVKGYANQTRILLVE
# Method in brief: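 Mutant LmPYK (E451W), 0.2 nM, plus 0.5 mM PEP and 0.1 mM ADP in 50 mM imidazole pH 7.2 containing 0.01% Tween 20 and 0.05% BSA. Incubated 1 h at room temperature; luminescence via PKLight, normalized to DMSO.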
# [8] = biological target: Pyruvate kinase PKM (Homo sapiens) (UniProt P14618); experiment: qHTS Assay for Activators of Human Muscle Pyruvate Kinase (AID 954; active means well fitted curve in the direction sought with a large enough effect, not every such curve was filed as active;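 further: 0% = uninhibited enzyme and -100% = no enzyme or full thiadiazolimine inhibition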)
# Chain of Pyruvate kinase PKM (Homo sapiens) (P14618 whole entry, looked up): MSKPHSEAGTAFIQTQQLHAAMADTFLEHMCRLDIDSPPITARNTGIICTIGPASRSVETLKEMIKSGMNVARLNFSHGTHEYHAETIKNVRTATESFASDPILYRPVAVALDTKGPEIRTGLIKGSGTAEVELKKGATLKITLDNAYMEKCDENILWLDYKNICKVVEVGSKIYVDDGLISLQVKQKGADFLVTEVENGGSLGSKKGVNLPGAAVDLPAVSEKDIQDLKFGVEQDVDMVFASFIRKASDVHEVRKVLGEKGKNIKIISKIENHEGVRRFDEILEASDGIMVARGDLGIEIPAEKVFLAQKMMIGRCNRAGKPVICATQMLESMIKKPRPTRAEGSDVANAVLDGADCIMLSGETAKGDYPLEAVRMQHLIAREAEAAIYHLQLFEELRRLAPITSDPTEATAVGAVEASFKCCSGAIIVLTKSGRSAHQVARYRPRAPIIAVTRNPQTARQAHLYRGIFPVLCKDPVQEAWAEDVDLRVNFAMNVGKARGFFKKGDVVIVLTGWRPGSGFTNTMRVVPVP
# Method in brief: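 Luminescence from a luciferase ATP-detection/stop reagent reported PKM2 activity. Reactions contained 0.1 nM purified human enzyme, 0.5 mM PEP, 0.1 mM ADP and 7 mM MgCl2 at pH 7.2, run 1 h at RT.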
# [9] = biological target: Alpha-galactosidase A (Homo sapiens) (UniProt P06280); experiment: Counterscreen for Glucocerebrosidase Inhibitors: qHTS Assay for Human alpha-Galactosidase at pH 4.5 (AID 992; active means well fitted curve in the direction sought with a large enough effect; an effect the other way counts as inactive or inconclusive; further: 0% is about no effect)
# Chain of Alpha-galactosidase A (Homo sapiens) (P06280 whole entry, looked up): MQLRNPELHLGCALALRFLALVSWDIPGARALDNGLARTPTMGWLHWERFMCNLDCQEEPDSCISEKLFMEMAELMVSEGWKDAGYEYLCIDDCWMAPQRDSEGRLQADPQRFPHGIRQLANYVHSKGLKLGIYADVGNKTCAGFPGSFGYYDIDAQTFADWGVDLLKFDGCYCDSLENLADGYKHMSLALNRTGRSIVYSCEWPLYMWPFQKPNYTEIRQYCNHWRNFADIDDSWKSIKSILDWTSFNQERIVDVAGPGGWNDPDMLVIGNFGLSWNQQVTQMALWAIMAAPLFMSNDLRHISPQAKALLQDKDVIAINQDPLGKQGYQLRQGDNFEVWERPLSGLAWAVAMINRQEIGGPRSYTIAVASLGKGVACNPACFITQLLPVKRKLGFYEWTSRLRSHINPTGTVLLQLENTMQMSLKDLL
# Method in brief: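 Enzyme at 2 nM final was combined with compound (0.7 nM to 77 uM) and 80 uM 4-methylumbelliferyl alpha-D-galactopyranoside in 50 mM citric acid, 0.005% Tween-20, pH 4.5. After 20 min at room temperature, fluorescence was read (Ex 365/Em 440 nm); AC50 came from Hill fits.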
# [10] = biological target: alpha-glucosidase (Oryza sativa, rice) (UniProt Q653V4); experiment: Counterscreen for Glucocerebrosidase Inhibitors: qHTS Assay for Rice alpha-Glucosidase at pH 5.0 (AID 997; active means well fitted curve in the direction sought with a large enough effect; an effect the other way counts as inactive or inconclusive;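 further: 0% = full activity with enzyme and -100% = basal without enzyme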)
# Method in brief: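 Rice alpha-glucosidase (4 nM final) with 400 uM 4-methylumbelliferyl-alpha-D-glucopyranoside in citrate buffer pH 5.0, 20 min at room temperature, stopped at pH 10; fluorescence 365/440 nm, compounds 0.7 nM–77 uM, AC50 from Hill fits.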
structure (smiles),measurement,setting,value
CC1CCN(c2[nH]c(=S)c(C#N)c3c2CCCC3)CC1,"activity, negative = inhibition",[1],-15.1%
same,Potency,[2],> 20.6 µM
COc1cccc(-c2nnc3sc(C4CCCCC4)nn23)c1,"activity, negative = inhibition",[1],-91.1% (active)
same,Potency,[2],> 20.6 µM
COc1ccc(C(=O)C(CN2CCCC2)c2ccccc2)cc1 (stereo not given),"activity, negative = inhibition",[1],-8.3%
same,Potency,[2],> 20.6 µM
COC(=O)c1[nH]c2cc(OC)ccc2c1NC(=O)CN1CCN(c2cccc(C)c2)C(C)C1 (stereo not given),"activity, negative = inhibition",[1],-21.4%
same,Potency,[2],> 20.6 µM
COc1ccc(CCn2c(C)cc3c(c2=O)C(c2ccc4c(c2)OCO4)C(C#N)=C(N)O3)cc1OC (stereo not given),"activity, negative = inhibition",[1],-21.6%
same,Potency,[2],> 20.6 µM
CCn1cc(C(=O)NCCCN(C)C)c(=O)c2cc(F)c(N3CCN(C)CC3)cc21,"activity, negative = inhibition",[1],3.71%
same,Potency,[2],> 20.6 µM
CCOC(=O)C1CCN(c2nc3ccccc3nc2C(C#N)C(=O)NCCc2ccccc2)CC1 (stereo not given),"activity, negative = inhibition",[1],-24.6%
same,Potency,[2],> 20.6 µM
Cc1c(C)c2c(c(C)c1O)CC[C@@](C)(CN1CCN(c3cc(N4CCCC4)nc(N4CCCC4)n3)CC1)O2,"activity, negative = inhibition",[1],19.8% [at 38 µM]
same,Potency,[2],> 46 µM
same,Potency,[3],> 46 µM
same,Potency,[4],inactive
same,outcome,[5],inactive
same,Potency,[6],10 µM (active)
same,Potency,[7],inactive
same,outcome,[8],inactive
same,outcome,[9],inactive
same,outcome,[10],inactive
N#CC1=C(N)NC(SCc2ccc(F)cc2)=C(C#N)C12CCCCC2,"activity, negative = inhibition",[1],-24.1%
same,Potency,[2],> 20.6 µM
N#Cc1nc(-c2ccc(Cl)cc2)oc1N1CCCCC1,"activity, negative = inhibition",[1],2.4%
same,Potency,[2],> 20.6 µM
Cn1c(NCC(O)c2ccccc2)nc2c1c(=O)n(Cc1ccc(Cl)cc1)c(=O)n2C (stereo not given),"activity, negative = inhibition",[1],-24.9%
same,Potency,[2],> 20.6 µM
CC(NC(=O)CSc1nc2c(cc1C#N)CN(C)CC2)c1ccccc1 (stereo not given),"activity, negative = inhibition",[1],-4.3%
same,Potency,[2],> 20.6 µM
CC(C)OC(=O)c1c2nc3ccccc3nc2n2c1[nH]c(=O)c1ccccc12,"activity, negative = inhibition",[1],-17%
same,Potency,[2],> 20.6 µM
CCOC(=O)N1CCN(c2ncnc3c2[nH]c2ccc(OC)cc23)CC1,"activity, negative = inhibition",[1],-22.9%
same,Potency,[2],> 20.6 µM
CCC1(C)Cc2ccccc2-c2nc(NCCO)n(-c3ccccc3)c(=O)c21 (stereo not given),"activity, negative = inhibition",[1],-2.14%
same,Potency,[2],> 20.6 µM
COc1ccccc1N1C(=O)C2ON(c3ccccc3)C(c3ccc(N(C)C)cc3)C2C1=O (stereo not given),"activity, negative = inhibition",[1],-10.2%
same,Potency,[2],> 20.6 µM
CSc1ccc2c(c1)N(CC[C@H]1CCCCN1C)c1ccccc1S2,"activity, negative = inhibition",[1],-7.21%
same,Potency,[2],> 46 µM and > 20.6 µM
same,Potency,[3],> 46 µM and > 20.6 µM
same,Potency,[4],inactive
same,outcome,[5],inactive
same,Potency,[6],12.6 µM (active)
same,Potency,[7],inactive
same,outcome,[8],inactive
same,outcome,[9],inactive
same,outcome,[10],inactive
